Source: the supplement of paper PMC3334620
Over roughly 33,000 sequences, “E-score (-0.5 to 0.5)” has its median near -0.056; the highest 2% begin near 0.38. The list comes from a sample in which the highest values are over-represented; it also holds similar and randomly drawn sequences.

Target: Stb4 (UniProt P50104)
Assay: PBM E-score (8-mer binding enrichment) (E-score (-0.5 to 0.5)); higher = stronger / more preferred TF binding
Conditions: protein concentration: 200 nM; construct: GST-DNA-binding domain
How it was run: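 Using PURExpress in vitro transcription/translation, GST-tagged yeast transcription factors were made in full-length or DNA-binding-domain form. These were applied at about 100-200 nM to double-stranded universal all-10-mer Agilent arrays, and bound protein was detected with fluorescent anti-GST. Scans were normalised with masliner before the Universal PBM Analysis Suite assigned E-scores to ungapped eight-base words pooled with their reverse complements.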

Chain of UniProt P50104 (P50104 whole entry): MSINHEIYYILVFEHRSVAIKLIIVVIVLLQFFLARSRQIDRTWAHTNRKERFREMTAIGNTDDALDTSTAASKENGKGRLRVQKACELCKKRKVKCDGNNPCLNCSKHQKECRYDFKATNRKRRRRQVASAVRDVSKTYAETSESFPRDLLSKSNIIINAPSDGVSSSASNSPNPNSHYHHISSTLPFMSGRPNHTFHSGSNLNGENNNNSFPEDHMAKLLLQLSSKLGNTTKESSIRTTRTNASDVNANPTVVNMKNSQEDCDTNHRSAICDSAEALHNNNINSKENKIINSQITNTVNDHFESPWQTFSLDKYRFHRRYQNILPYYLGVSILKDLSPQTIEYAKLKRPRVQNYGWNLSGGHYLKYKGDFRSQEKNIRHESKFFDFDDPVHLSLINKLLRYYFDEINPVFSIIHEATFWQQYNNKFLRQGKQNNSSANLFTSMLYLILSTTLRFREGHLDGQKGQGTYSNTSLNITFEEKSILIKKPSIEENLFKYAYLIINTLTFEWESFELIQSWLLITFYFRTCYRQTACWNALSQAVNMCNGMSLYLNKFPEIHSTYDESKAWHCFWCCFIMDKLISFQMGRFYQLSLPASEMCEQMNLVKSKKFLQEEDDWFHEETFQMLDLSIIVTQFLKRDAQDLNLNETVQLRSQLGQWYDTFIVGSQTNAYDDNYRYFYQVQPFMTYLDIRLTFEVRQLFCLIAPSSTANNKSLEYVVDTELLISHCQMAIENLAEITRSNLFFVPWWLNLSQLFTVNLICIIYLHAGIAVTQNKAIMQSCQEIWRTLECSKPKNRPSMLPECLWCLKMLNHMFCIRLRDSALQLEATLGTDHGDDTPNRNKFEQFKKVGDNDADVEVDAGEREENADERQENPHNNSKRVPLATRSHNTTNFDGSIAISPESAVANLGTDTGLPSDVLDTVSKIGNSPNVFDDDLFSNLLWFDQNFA

Going from CTGCCTAA to TGCCAAAA, the “PBM E-score” value rises from -0.169 to -0.0796.

First: TCGGGGCA
Second: ACTGGGCT
The “PBM E-score” value of the first is higher: 0.226 for the first, -0.0497 for the second.

First: ACAGTGCT
Second: ATCACAAA
The “PBM E-score” value of the first is lower: -0.181 for the first, -0.149 for the second.

Compared with CTATCTAC, CTCGCCGC is higher in “PBM E-score” value: -0.0208 for the first, 0.0149 for the second.

Compared with ACTGTACG, ACGAGGTA is higher in “PBM E-score” value: -0.153 for the first, -0.0352 for the second.

Going from CCGAGGTA to ACGAGGTC, the “PBM E-score” value falls from 0.401 to -0.278.

Compared with CTGAGGTC, CCGAGGTC is higher in “PBM E-score” value: -0.243 for the first, 0.424 for the second.

First: GCGAGGTA
Second: ACGAATCA
The “PBM E-score” value of the first is lower: -0.124 for the first, -0.0567 for the second.

Going from CCAGTAAA to TGATCGAA, the “PBM E-score” value falls from -0.0636 to -0.125.

Compared with GACCGCGA, AAATCCCG is higher in “PBM E-score” value: 0.0256 for the first, 0.339 for the second.

Going from ATCTCGAA to ATCTCGAG, the “PBM E-score” value falls from -0.0183 to -0.0973.

First: GTCTCGGA
Second: GTCTCGAA
The “PBM E-score” value of the first is higher: 0.442 for the first, -0.255 for the second.

First: ATCTCGGA
Second: ATCTCGCG
The “PBM E-score” value of the first is higher: 0.461 for the first, -0.0115 for the second.

First: GTCTCGTA
Second: ATCTCGCA
The “PBM E-score” value of the first is lower: -0.115 for the first, -0.035 for the second.

First: ATCTCGGG
Second: AAGATTTA
The “PBM E-score” value of the first is higher: 0.449 for the first, 0.0925 for the second.

Going from AAGAAATA to AGTTAGGA, the “PBM E-score” value falls from -0.0625 to -0.167.

Compared with ATCACGAC, CGTCGGTA is higher in “PBM E-score” value: -0.123 for the first, 0.294 for the second.

First: ATTCGGTA
Second: CTTCGGTC
The “PBM E-score” value of the first is higher: 0.36 for the first, 0.234 for the second.

Going from GTTCGGTA to CTTCGGTA, the “PBM E-score” value falls from 0.425 to 0.383.

Going from GGTCGGTA to AAGACTCC, the “PBM E-score” value falls from 0.223 to -0.0274.

Compared with AGATAGTG, ATAAGTAG is lower in “PBM E-score” value: -0.0913 for the first, -0.157 for the second.

Going from GGCGAACC to CCCGAACC, the “PBM E-score” value rises from -0.0255 to 0.414.

Going from CACGAACA to TGCGAACA, the “PBM E-score” value falls from -0.0987 to -0.144.

First: GCCGAACC
Second: CCCGAACG
The “PBM E-score” value of the first is higher: 0.395 for the first, 0.378 for the second.

First: CCCGAACA
Second: ACCGAACC
The “PBM E-score” value of the first is higher: 0.393 for the first, 0.336 for the second.

First: CGCGAACC
Second: TCCGAACA
The “PBM E-score” value of the first is lower: 0.166 for the first, 0.447 for the second.

Compared with TACGAACA, CACGAACC is lower in “PBM E-score” value: -0.191 for the first, -0.198 for the second.

Compared with GGAAAGTA, GAAATAGC is lower in “PBM E-score” value: 0.172 for the first, 0.0755 for the second.

First: GATCTTGC
Second: AGGCAGAC
The “PBM E-score” value of the first is higher: 0.0905 for the first, -0.1 for the second.

Going from CGAGACGC to ACCCGCTA, the “PBM E-score” value rises from 0.14 to 0.151.

First: CACCCTAA
Second: CTACAGTA
The “PBM E-score” value of the first is lower: -0.201 for the first, -0.139 for the second.

Compared with ACTCCTTA, CGCAAGAA is higher in “PBM E-score” value: -0.0987 for the first, 0.0756 for the second.

Going from ACCGAACA to GCCGAACA, the “PBM E-score” value rises from 0.313 to 0.393.

Compared with GTCGAACA, CCAGGTCG is lower in “PBM E-score” value: -0.044 for the first, -0.247 for the second.

Going from ATTACCCA to ATTACCCC, the “PBM E-score” value rises from -0.0268 to 0.133.

Going from ACTACCCG to ATTACCCG, the “PBM E-score” value rises from 0.401 to 0.416.

First: AATACCCG
Second: AATACCCT
The “PBM E-score” value of the first is higher: 0.431 for the first, 0.0669 for the second.

Going from ACTACCCC to AACACCCC, the “PBM E-score” value rises from -0.0517 to 0.0426.

First: AATACCCA
Second: CACACCCG
The “PBM E-score” value of the first is lower: -0.00809 for the first, 0.3 for the second.

Going from ACTACCCA to AACACCCG, the “PBM E-score” value rises from -0.261 to 0.4.

Compared with CCAGTGCA, ACGGCTAG is higher in “PBM E-score” value: -0.303 for the first, 0.12 for the second.

First: ACAGCCAA
Second: TCTAGAGA
The “PBM E-score” value of the first is higher: -0.135 for the first, -0.256 for the second.

Going from TGAAACAA to CAAGAAAG, the “PBM E-score” value rises from -0.124 to -0.0821.

Compared with CCGAACGA, GCGAACGC is lower in “PBM E-score” value: 0.379 for the first, -0.0479 for the second.

Compared with CCGAACGG, ACGAACGC is lower in “PBM E-score” value: 0.413 for the first, -0.15 for the second.

Going from ACGAACGG to CCGAACGC, the “PBM E-score” value rises from 0.0948 to 0.415.

First: ATGCTGTC
Second: CGCTAGAA
The “PBM E-score” value of the first is higher: -0.134 for the first, -0.154 for the second.

Going from ACTTATCT to AAGTCTTC, the “PBM E-score” value rises from -0.211 to -0.108.

Compared with ATGCTGAG, CCTTCGCA is lower in “PBM E-score” value: -0.229 for the first, -0.236 for the second.

Compared with ACTTCGCC, ACTTCGGC is higher in “PBM E-score” value: -0.0357 for the first, 0.392 for the second.

First: CCTTCGGC
Second: CCTTCGGA
The “PBM E-score” value of the first is lower: 0.335 for the first, 0.474 for the second.

First: GCTTCGTA
Second: ACTTCGAG
The “PBM E-score” value of the first is lower: -0.25 for the first, -0.0152 for the second.

Compared with ACTTCGCG, CCTTCGAA is lower in “PBM E-score” value: 0.116 for the first, -0.117 for the second.

Compared with ACTTCGGG, GCTTCGCA is lower in “PBM E-score” value: 0.407 for the first, -0.173 for the second.

First: GCTTCGGA
Second: CGTAGTGA
The “PBM E-score” value of the first is higher: 0.439 for the first, -0.114 for the second.

Going from GAAGAGTC to ACCACTAA, the “PBM E-score” value rises from -0.0545 to -0.0511.

Going from AGGAGTCG to GCCATAAC, the “PBM E-score” value falls from -0.142 to -0.211.

First: AAGTCGGG
Second: ACTCATTG
The “PBM E-score” value of the first is higher: 0.306 for the first, -0.0916 for the second.

Going from CACGCCAG to ACTTCGCA, the “PBM E-score” value falls from -0.0642 to -0.156.

Going from ACTTCGGA to ACTTCGAA, the “PBM E-score” value falls from 0.458 to -0.167.

Compared with CCGATCCA, CCGATCCC is higher in “PBM E-score” value: 0.238 for the first, 0.34 for the second.

First: ATGATCCG
Second: ACGATCCA
The “PBM E-score” value of the first is higher: 0.397 for the first, -0.0732 for the second.

First: ATGATCCC
Second: CCGATCCG
The “PBM E-score” value of the first is lower: 0.157 for the first, 0.445 for the second.

Compared with ACGATCCG, ACGATCCC is lower in “PBM E-score” value: 0.399 for the first, 0.192 for the second.

First: ATGATCCA
Second: GAGACGCA
The “PBM E-score” value of the first is lower: -0.032 for the first, 0.0275 for the second.

Compared with CCCAATCC, CAGGGGCG is lower in “PBM E-score” value: 0.0104 for the first, -0.182 for the second.

First: GGAACCGA
Second: GGGACCGA
The “PBM E-score” value of the first is higher: 0.343 for the first, 0.265 for the second.

Going from ATAACCGA to ATAACCGG, the “PBM E-score” value falls from 0.388 to 0.281.

First: CTAACCGC
Second: TCAACCGA
The “PBM E-score” value of the first is lower: 0.0169 for the first, 0.291 for the second.

First: CGAACCGA
Second: CTAACCGA
The “PBM E-score” value of the first is lower: 0.397 for the first, 0.401 for the second.

First: CGAACCGC
Second: ATAACCGC
The “PBM E-score” value of the first is lower: 0.0494 for the first, 0.0841 for the second.

Going from CGGACCGA to CGGACCGC, the “PBM E-score” value falls from 0.419 to 0.29.

Going from GAACGTCA to CTGCCATC, the “PBM E-score” value rises from -0.175 to -0.0272.

First: CCCGTACC
Second: AGAACTTG
The “PBM E-score” value of the first is higher: 0.245 for the first, -0.161 for the second.

Compared with ACTGACCT, AATGAAAG is higher in “PBM E-score” value: -0.2 for the first, -0.0359 for the second.

Compared with ACTAGGGG, TCCGCAGA is higher in “PBM E-score” value: -0.0854 for the first, 0.0922 for the second.

First: GTAACCTA
Second: GTAACCCA
The “PBM E-score” value of the first is higher: 0.0635 for the first, -0.0452 for the second.

Going from GATACCGA to CTTACCGA, the “PBM E-score” value rises from 0.291 to 0.393.

Going from GTTACCGA to CATACCGA, the “PBM E-score” value falls from 0.366 to 0.287.

Going from GTAACCGA to TATACCGA, the “PBM E-score” value falls from 0.386 to 0.383.

Compared with CTTACCGC, GACCCAAC is lower in “PBM E-score” value: 0.119 for the first, -0.116 for the second.

Compared with CGGTAGAG, AATTTGCC is lower in “PBM E-score” value: 0.112 for the first, 0.0997 for the second.

First: ATGAGATC
Second: ACTGAAAT
The “PBM E-score” value of the first is higher: -0.124 for the first, -0.18 for the second.

First: GGTCGGAA
Second: CGTCGGAG
The “PBM E-score” value of the first is higher: 0.439 for the first, 0.275 for the second.

First: GGTCGGGA
Second: AGTCGGCC
The “PBM E-score” value of the first is higher: 0.368 for the first, 0.168 for the second.

Compared with AGTCGTAT, CGTCGGGA is higher in “PBM E-score” value: -0.147 for the first, 0.383 for the second.

For CGTCGGAA, the “PBM E-score” value was 0.452.
